Test results as given in PubChem BioAssay AID977622 (Broad Institute, 2014).
Fewer than 10 of roughly 1,900 compounds were called active. Not shown: some 39% with an inconclusive outcome.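 How the source made its calls: active means Green signal of the normal strain falls at least twice as much as red signal of the resistant mutant, with overall culture growth loss under a set limit; inconclusive means no clear call, values can overlap the other calls; inactive means the rest.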 The list is a sample of the results.

Experiments:
[1] = wild-type E. coli growth inhibition versus h38 humanized strain – h38 mutant RFP, wild-type GFP, cherry-pick, dose response (AID 977622); conditions: activity change: E. coli mixed culture, total growth OD600 at 50 uM, at 50 µM
[2] = test system: E. coli h38 humanized mutant ribosome RFP fluorescence, mixed culture, 24 h; assay: as above; conditions: h38 mutant RFP at 50 uM; at 50 µM

| SMILES | activity change [1] [%] | outcome [1] | activity change [2] [%] |
| --- | --- | --- | --- |
| CCc1ccc(CN2CCCC(CNS(=O)(=O)c3ccc(OC)cc3)C2)cc1 (centres undefined) | -13.3 | inactive | 9.56 |
| COc1ccc(OC)c(NC(=O)COc2ccc(S(=O)(=O)NC(C)C)cc2)c1 | -14.2 | inactive |  |
| O=C1CCCc2ccccc2N1Cc1ccccc1 | -14.6 | inactive |  |
| Cc1cccc(CN2C(=O)c3ccccc3Sc3ccc(C(=O)O)cc32)c1 | -13.7 | inactive |  |
| Cc1noc(C)c1NC(=O)Nc1ccc2c(c1)C(=O)N([C@@H](C)CO)C[C@@H](C)[C@H](CN(C)C(=O)Nc1ccc3c(c1)OCO3)OCCCC[C@@H](C)O2 | -13.2 | inactive | 26.4 |
| C=CCn1c(C)cc(C(=O)CSc2nnc(C3CC3)n2C2CC2)c1C | -20.6 | inactive | -37.4 |
| CN(C)S(=O)(=O)N1CCN(c2ccccc2Cl)CC1 | -14.9 | inactive | -15.7 |
| O=C(c1ccc(-n2cccn2)cc1)N1CCc2ccccc2C1 | -28.7 | inactive | -27.7 |
| Cc1onc(-c2ccccc2Cl)c1C(=O)Nc1ccc(Cl)cn1 | -9.88 | inactive |  |
| COc1cc(C#N)ccc1OCC(=O)Nc1cccc(S(=O)(=O)N2CCCC2)c1 | -1.82 | inactive | -20.8 |
| COc1ccc(C2CC(=O)Oc3cc(C)cc(C)c32)cc1 (centres undefined) | -0.711 | inactive | 12.7 |
| O=C(Nc1cc(S(=O)(=O)N2CCOCC2)ccc1N1CCOCC1)c1ccc([N+](=O)[O-])s1 | -3.16 | inactive | 13.2 |
| COc1ccccc1Cc1c(-c2ccc(F)cc2)nc2ccc(Br)cn12 | -10.3 | inactive |  |
| CN(C)CCNc1ncnc2c1sc1nc(N3CCCC3)c3c(c12)CC(C)(C)OC3 | -21.5 | inactive | -11.2 |
| Cc1ccccc1NC(=O)c1ccccc1N(C)S(=O)(=O)c1ccccc1 | -14.8 | inactive | -11.7 |
| O=C1OC[C@@H]2CCCN2C(=O)[C@@H](CC(=O)N(CCO)Cc2ccccc2)C/C=C\C[C@H]1Cc1ccc(F)cc1 | -20.1 | inactive | -35.1 |
| COc1cccc(CN(C)Cc2nc(Cc3ccccc3Cl)no2)c1 | -26.5 | inactive | 24.2 |
| CC(CCc1ccccc1)NC(=O)CCC1CCCC1 (centres undefined) | -8.51 | inactive | 4.55 |
| CCNC(=O)C1(C)CCCN(Cc2cccc3ccccc23)C1 (centres undefined) | 1.55 | inactive | 69.8 |
| CCS(=O)(=O)N1CCN(c2ccnc3cc(Cl)ccc23)CC1 | -3.73 | inactive | 61.1 |
| Cc1ccc(-n2cc(CNCCN3CCOC3=O)c(-c3ccc(F)cc3)n2)cc1 | -3.42 | inactive | 31.2 |
| Cc1cc(C)cc(NS(=O)(=O)c2cc(C(=O)NCc3ccccn3)ccc2Cl)c1 | -24.9 | inactive | -5.16 |
| CCn1c(COc2cccc(OC)c2)nnc1SCC(=O)Nc1cc(OC)ccc1OC | -38.2 | inactive | -20.2 |
| C[C@@H]1CN([C@@H](C)CO)S(=O)(=O)c2ccc(Br)cc2O[C@H]1CN(C)C(=O)c1ccccc1 | -2.07 | inactive |  |
| C[C@@H]1CCCCO[C@H](CN(C)C)[C@@H](C)CN([C@H](C)CO)C(=O)c2cc(NC(=O)Nc3cccc4ccccc34)ccc2O1 | 8.4 | inactive | 44.4 |
| O=C(C[n+]1cc(-c2ccc(F)cc2)n2c1CCC2)c1cccs1 | 2.39 | inactive | 21.5 |

| SMILES | activity change [1] [%] | outcome [1] | activity change [2] [%] |
| --- | --- | --- | --- |
| C[C@H](CO)N1C[C@H](C)[C@H](CN(C)C(=O)Nc2ccc3c(c2)OCO3)Oc2c(NC(=O)Nc3ccccc3)cccc2C1=O | -5.63 | inactive | 44 |
| Cc1ccc2oc(=O)n(CCCOc3ccccc3C)c2c1 | -15.8 | inactive | -0.57 |
| COc1ccc(CN2CCC3CC2c2cc(Cl)ccc23)cc1 (centres undefined) | -30.7 | inactive | -4.61 |
| NS(=O)(=O)c1cc(C(=O)OCC(=O)Nc2ccccc2[N+](=O)[O-])ccc1Cl | -8.81 | inactive | 1.48 |
| CC(=O)Oc1ccc(N(c2ccccc2)S(=O)(=O)c2ccc(C)cc2)cc1 | -32.3 | inactive |  |
| COc1ccc(NC(=O)Nc2cccc3c2O[C@H](CN(C)S(=O)(=O)c2ccc(Cl)cc2)[C@@H](C)CN([C@@H](C)CO)C3=O)cc1 | -2.69 | inactive | -5.12 |
| O=C(O)c1ccccc1Nc1cc(Cl)c2nonc2c1[N+](=O)[O-] | -25.7 | inactive |  |
| C[C@@H]1CCCCO[C@H](CN(C)C)[C@H](C)CN([C@@H](C)CO)C(=O)c2cc(NC(=O)Nc3cccc4ccccc34)ccc2O1 | 4.86 | inactive | 1.63 |
| COc1ccc(C#Cc2ccc([C@@H]3[C@@H](CO)N4CCCCN(C(=O)Nc5ccc(F)cc5)C[C@H]34)cc2)cc1 | -49.7 | inactive | 97.4 |
| Cc1cccc(Oc2ccc(NC(=O)c3ccccc3C(=O)O)cc2)c1 | -16.2 | inactive |  |
| CCOCC(=O)Nc1c(C(=O)Nc2ccc3c(c2)OCCO3)oc2ccccc12 | -44.7 | inactive | 4.56 |
| COc1cc2c(c(OC)c1OC)C(c1ccc3c(c1)OCO3)CC(=O)O2 (centres undefined) | -14.3 | inactive | 37.2 |
| CCC(C)c1ccccc1NC(=O)c1cccc(-n2cnnn2)c1 (centres undefined) | -13.9 | inactive | -4.87 |
| CN(C)CCCN(C(=O)CCOc1ccccc1)c1nc2c(F)cccc2s1 | -10.6 | inactive | -7.27 |
| CC(NC(=O)c1ccc(CS(=O)(=O)c2ccc(Cl)cc2)o1)c1ccc2c(c1)OCCO2 (centres undefined) | -24.9 | inactive | 17.5 |
| NS(=O)(=O)c1ccc(NC(=O)c2cc(Cl)sc2Cl)cc1 | 0.867 | inactive | 13.3 |
| CC(C)(CC(=O)O)CC(=O)NCc1c(Cl)cccc1Sc1ccc(Cl)cc1 | -12.9 | inactive |  |
| C[C@H]1CN([C@@H](C)CO)C(=O)c2c(c3ccccc3n2C)-c2ccccc2CO[C@@H]1CN(C)Cc1ccncc1 | -20.6 | inactive | -32.1 |
| CCCCc1n(CC(=O)c2ccc(Cl)cc2)c2ccccc2[n+]1C | -11.8 | inactive | 5.85 |
| Cc1noc(C)c1NC(=O)Nc1ccc2c(c1)C(=O)N([C@H](C)CO)C[C@H](C)[C@H](CN(C)C(=O)Nc1ccc3c(c1)OCO3)OCCCC[C@H](C)O2 | -22 | inactive | -9.02 |
| Cc1cccc(-c2ccc([C@H]3[C@@H](CO)N4CCCCN(S(=O)(=O)c5ccccc5C)C[C@@H]34)cc2)c1 | -22.4 | inactive | 18.9 |
| Cc1ccccc1CSCC(=O)Nc1ccccc1F | 0.464 | inactive | -14.9 |
| Cc1ccc(-n2nnnc2SCC(=O)NC2CCCc3ccccc32)cc1 (centres undefined) |  | inactive | 6.43 |
| Cc1ccc(C(=O)Nc2cccc3[nH]c(C(F)(F)F)nc23)cc1 | -24.3 | inactive | -27.5 |
| CS(=O)(=O)Nc1ccccc1C(=O)NCCSc1ccccc1 |  | inactive | -11.5 |
| O=C(C[n+]1ccn(-c2ccccc2)c1)c1ccc([N+](=O)[O-])cc1 | -2.75 | inactive | -5.23 |

| SMILES | activity change [1] [%] | outcome [1] | activity change [2] [%] |
| --- | --- | --- | --- |
| CCOC(=O)c1cnc2ccccc2c1NCc1ccco1 | -29.3 | inactive | -3.48 |
| NC(=O)C1CCN(c2cc(Cl)ccc2[N+](=O)[O-])CC1 | -7.61 | inactive | -0.291 |
| COCCn1c(SCc2nc3ccccc3s2)nc2ccccc21 | 15.3 | inactive | 9.77 |
| CC(=O)c1cccc(NC(=O)COC(=O)CCC(=O)c2ccc(F)cc2)c1 | -8.28 | inactive | 14.5 |
| OCCC1CN(Cc2cnc(-c3ccc(Cl)cc3)nc2)CCN1C1CCCCC1 (centres undefined) | -4.88 | inactive |  |
| CN1c2ccccc2-c2nc3ccccc3n2C1c1ccncc1 (centres undefined) | -2.28 | inactive | -4.12 |
| C=C1c2cc3c(cc2NC(=S)N1Cc1ccccc1)OCO3 | -19.2 | inactive | -23.6 |
| CC(=O)c1cccc(NC(=O)C2CCCN(S(C)(=O)=O)C2)c1 (centres undefined) | 4.2 | inactive |  |
| CC(C)CC#Cc1ccc([C@@H]2[C@@H](CO)N3C(=O)CN(C(=O)Cc4ccccc4)C[C@@H]23)cc1 | 9.26 | inactive | 19.9 |
| OC(COc1ccc(Cl)cc1)CN1CCN(c2ccccn2)CC1 (centres undefined) | -8.02 | inactive |  |
| CN(CC(=O)Nc1cccc(F)c1)C(=O)Cn1c(=O)oc2ccccc21 | 2.16 | inactive | 60 |
| CCN(CC)S(=O)(=O)c1ccc(O)c(C(=O)OCC(=O)NC23CC4CC(CC(C4)C2)C3)c1 | -19.8 | inactive |  |
| CC1(CCC(=O)N2CCCC(N3CCN(c4ccc(F)cc4)CC3)C2)CC1 (centres undefined) | -2.02 | inactive | 22.3 |
| CCc1ccc(NC(=O)CCc2c(C)nn(-c3ccc(N4CCCCC4)nn3)c2C)cc1 | -4.17 | inactive | -12.8 |
| COc1cccc(C(=O)c2c[nH]c(C(=O)NCc3cccnc3)c2)c1 | -3.41 | inactive | 13.5 |
| COc1ccc(NS(=O)(=O)c2cc(NC(=O)CNC(=O)c3cccc(OC)c3)ccc2C)cc1 | -27.6 | inactive | -12.3 |
| O=C(Nc1ccc(Cl)cn1)c1ccc([N+](=O)[O-])o1 | -3.86 | inactive | 54.7 |
| COc1cccc(CC(=O)OC(C)C(=O)NCc2ccc3c(c2)OCO3)c1 (centres undefined) | -31 | inactive | 6.13 |
| O=S(=O)(Cc1ccccc1)N1CCCCN2[C@@H](CO)[C@H](c3ccc(C#Cc4ccccc4)cc3)[C@@H]2C1 | 2.15 | inactive | 11.8 |
| Nc1[nH]c(C(=O)c2ccccc2)c(-c2ccc(Cl)cc2)c1C(=O)NCCc1c[nH]c2ccccc12 | -15.2 | inactive | 2 |
| Cc1ccccc1-n1c([C@@H]2C[C@H]2c2ccccc2)n[nH]c1=S | -23.8 | inactive |  |
| COc1ccc(OC)c(NC(=O)COC(=O)CCNc2ccccc2OC)c1 | -9.13 | inactive | -0.869 |
| Cc1ccc(NC(=O)c2ccc3c(c2)OCO3)cc1S(=O)(=O)N1CCOCC1 | -35.8 | inactive | -6.07 |
| COc1ccc(NC(=O)CN(c2ccccc2OC)S(=O)(=O)c2cccs2)cc1Cl | -14.2 | inactive | 19 |
| Cc1cccc(OCCC(=O)N(C)CC(=O)Nc2cccc3ccccc23)c1 | -25.4 | inactive | 27.9 |
